# Results reported in PubChem BioAssay AID488862 (Broad Institute, 2010).
# Values joined by “and” are separate entries in the source; they are usually repeats but may differ in a detail not shown here. Equal values may be shown once. The whole screen tested about 340,000 compounds, of which about 1,200 (0.35%) were called active. For the sample, actives were picked, then their nearest neighbours and some compounds at random. A number with no mark means an inactive call. Cut-off read from the data, not from the text of the source: active = inhibition above about 52%; inactive = the rest.
# Assay: inhibition of PrP 5' UTR reporter expression (AID 488862); note: 0 = median of the neutral control wells
# Details: cell-based PrP 5' UTR mRNA reporter, plate reader; hits give high values; concentration not given here
row,SMILES,inhibition
1,COc1ccc(C(=O)Nc2ccccc2C(=O)N/N=C/c2ccc(O)c(OC)c2)cc1,80.5% (active)
2,Cc1nc(C(=O)NCc2ccccc2)sc1C1(C)CC(c2cccnc2)=NO1 (configuration not stated),-16.5%
3,COc1ccc(OC)c(-c2csc(-c3cccs3)n2)c1,4.49%
4,Cc1cc(NC(=O)Nc2ccc(Cl)cc2)n(-c2ccccc2)n1,-39.6%
5,COc1ccc(S(=O)(=O)Nc2cc(C)on2)cc1NC(C)=O,-6.37%
6,CC(NC(=O)c1cccc2ccccc12)c1ccc2c(c1)CCCC2 (configuration not stated),-15.9%
7,Cc1ccc(C(c2sc3nc(C)nn3c2O)N2CCN(c3ccccc3)CC2)cc1 (configuration not stated),-16.6%
8,CCOC(=O)c1ccc(NC(=O)C2CC(=O)Nc3nc4ccccc4n32)cc1 (configuration not stated),-13.3%
9,COc1ccc(OC)c(NC(=O)c2sc3nc(C)cc(C)c3c2N)c1,-9.33%
10,CCCOc1ccccc1C1CC(=O)Nc2cc3c(cc21)OCO3 (configuration not stated),-21.5%
11,CC(=O)c1sc(NC(=O)CCN2C(=O)C3CC=CCC3C2=O)nc1-c1ccccc1 (configuration not stated),-19.1%
12,O=C(c1cc2sccc2n1Cc1ccc(F)cc1)N1CCc2ccccc21,-33%
13,O=C(Nc1ccc2c(c1)OCCO2)C1CCCC1,56.5% (active)
14,Cc1cccc(OCC(=O)NCC(=O)N/N=C/c2ccc(N(C)C)cc2)c1,-13.2%
15,CCc1nn(CCCN2CCN(c3cccc(Cl)c3)CC2)c(=O)n1CCOc1ccccc1,-17.3% and 2.12%
16,CC1CCCN(C(=O)CN2C(=O)c3ccccc3S2(=O)=O)C1 (configuration not stated),-26.3%
17,Oc1ccccc1N1CCN(C(=S)NCc2ccccc2)CC1,-14.6%
18,CCCCNS(=O)(=O)CCNCc1ccccc1OC,60.7% (active)
19,CC(C)C(C)NC(=O)COc1nc2ccccc2nc1N(C)C1CCCCC1 (configuration not stated),-28.4%
20,O=C(Nc1ccc2c(c1)OCO2)C1CC1(Cl)Cl (configuration not stated),-8.25%
21,CC(=O)Nc1ccc(C(=O)Nc2cc(S(=O)(=O)N3CCOCC3)ccc2N2CCOCC2)cc1,2.41%
22,COc1ccc(OC)c(Cc2nnc(CCC(=O)NC3CCCC3)o2)c1,0.259%

row,SMILES,inhibition
1,O=C(CSCc1ccccc1)N1CCc2ccccc21,-80.4%
2,CCOc1ccc(CN(Cc2ccco2)C(c2cccs2)c2nnnn2C(C)(C)C)cc1 (configuration not stated),-13.3%
3,Oc1ccc(N2CCN(C(=S)NCc3ccccc3)CC2)cc1,87.9% (active)
4,CCOC(=O)N1CCN(C(=O)COCc2cc(-c3ccc4c(c3)OCO4)on2)CC1,-11.7%
5,C/C(=C(\C#N)C(=O)NCCCN1CCOCC1)N(C)C,-31.6%
6,O=C(NNC(=O)c1ccccc1O)c1ccccc1O,58.9% (active)
7,COc1cc2c(cc1OC)CN(C(=O)c1cc(=O)c3ccccc3o1)CC2,-36.4%
8,CCOCCN(C=O)c1cccc(OC)c1,-5.07%
9,O=C1[C@@H](c2ccccc2)[C@@H](c2ccccc2)N1c1cccnc1,59.7% (active)
10,COc1cccc(CN(C)C(=O)CC23CC4CC(CC(C4)C2)C3)c1OC,-23.4%
11,CC(C)(C)C1CCC(C(=O)Nc2cccnc2)CC1 (configuration not stated),-7.89%
12,CC(=O)N1CCc2cc(S(=O)(=O)Nc3ccccc3N3CCN(C)CC3)ccc21,-36.7%
13,CCCOC(=O)c1[nH]c2c(c1C)C(=O)CC(c1cccs1)C2 (configuration not stated),60.4% (active)
14,O=C1OCC2=C1C(c1ccc(Cl)cc1)c1cc3c(cc1O2)OCO3 (configuration not stated),16.1%
15,CCCc1ccc(OCC(O)CN2CCN(CCO)CC2)cc1 (configuration not stated),-4.25%
16,CCOc1ccc(NC(=O)CCS(=O)(=O)c2cccc3nsnc23)cc1,-15.9%
17,CN(NC(=O)c1ccccc1F)c1nc(C(F)(F)F)nc2ccccc12,61.9% (active)
18,Cc1ccc(OCCOCCOc2ccc(Br)cc2/C=N\NC(=O)c2ccncc2)cc1,-18.1%
19,COc1cc(SC)ccc1C(=O)Nc1nc(C)cs1,87% (active)
20,CCCCn1c(N)c(N(CC(C)C)C(=O)c2cnc(C)cn2)c(=O)[nH]c1=O,-37.8%
21,CC(C)(C)c1nc2ccccc2c(=O)n1N1C(=O)c2ccccc2C1=O,-7.16%
22,NC(=O)c1oc2ccccc2c1NC(=O)CS(=O)(=O)c1ccccc1,10.2%

row,SMILES,inhibition
1,Cc1ccc(-c2cn3cc(C)ccc3n2)cc1,85.2% (active)
2,Cc1ccc2nc(-c3ccc(Br)cc3)cn2c1,71% (active)
3,CCOc1cc(NS(=O)(=O)c2ccc(OC)cc2)c(OCC)cc1NC(C)=O,64.1% (active)
4,Cc1nonc1C(=O)N/N=C/c1ccc(O)cc1,-28.8%
5,CC(C)c1csc(CN2CCC(CO)(Cc3ccccc3)CC2)n1,-13.8%
6,C/C(=N/NC(=O)CN1CCN(S(=O)(=O)c2ccc(Br)cc2)CC1)c1ccncc1,-9.51%
7,O=C(CCn1c(=O)oc2ccccc21)Nc1ccon1,-14.3%
8,Cn1c(CC(=O)NNC(=O)c2ccccc2F)nc2ccccc21,-14.3%
9,CCc1cc2c(N3CCN(c4nnc(CC)s4)CC3)ncnc2s1,2.26%
10,COc1ccc(C2=Nn3c(nnc3-c3ccccc3OC)SC2)cc1OC1CCCC1,63.8% (active)
11,COc1ccc(/C=C/c2noc(-c3ccccc3OC(C)=O)n2)cc1,-28.8%
12,COc1ccccc1N1CCN(C(=O)c2ccc(Cl)c(S(=O)(=O)N3CCCC3)c2)CC1,-12.2%
13,O=S(=O)(Nc1ccc2nc(N3CCOCC3)sc2c1)c1ccccc1,-104%
14,COc1ccc2oc(C(=O)OCC(=O)N(CC(C)C)c3c(N)n(Cc4ccccc4)c(=O)[nH]c3=O)c(C)c2c1,4.93%
15,Cc1cc(C)nc(/N=C2\NC(=O)CC(C(=O)O)N2c2ccc(Cl)cc2Cl)n1 (configuration not stated),-13.6%
16,CCCNC(=O)C1CC(=O)N(c2ccc(OCC(=O)Nc3cccc(C)c3C)cc2)C1 (configuration not stated),-2.71%
17,CC1CCCCN1CCCNc1ccc(C(CC(N)=O)NC(=O)c2ccccc2)cc1[N+](=O)[O-] (configuration not stated),-27.6%
18,O=[N+]([O-])c1ccc(NC(=S)N2CCN(c3ccccn3)CC2)cc1,-31.5%
19,c1ccc(-n2ncc(-c3nn[nH]n3)n2)cc1,-12.7%
20,COc1ccc(C23NCCN2C(=O)c2ccccc23)cc1 (configuration not stated),-5.86%
21,CN(c1ccc2nc3ccccc3c(=O)n2n1)C1CCCCC1,78.1% (active)
22,COC1C(O)C(C)OC(OC2CCC3(C=O)C(CCC4C3CCC3(C)C(C5=CC(=O)OC5)CCC43O)C2)C1O (configuration not stated),89.8% (active)

row,SMILES,inhibition
1,CC[n+]1c(C)n(-c2ccccc2)c2ccc(NC(C)=O)cc21,-45%
2,Cc1cc(C(=O)CCC(=O)NNC(=O)c2ccccc2O)c(C)s1,4.28%
3,O=C(CN1C2CCC1CC(NC(=O)C1CC1)C2)NCc1ccccc1 (configuration not stated),-21.6%
4,COC(=O)C1C(=O)c2c([nH]c(C(=O)OCCSC)c2C)CC1C (configuration not stated),-51.7%
5,CCOC(=O)c1cc2sccc2n1Cc1ccc(C#N)cc1,-13.3%
6,COc1ccc(-n2c(Cc3cccn3C)nnc2SCC(=O)Nc2cc(C)cc(C)c2)cc1,6.37%
7,COc1ccc(CCC(=O)Nc2ccc(Cl)c(S(=O)(=O)N3CCOCC3)c2)cc1OC,-6.15%
8,Cc1ccc(-n2c(-c3ccc(Cl)cc3)n[nH]c2=S)cc1,-0.525%
9,COc1ccccc1Nc1nnc(SC(C)C(=O)NC2CC2)s1 (configuration not stated),2.27%
10,C[N+](C)(C)CCOP(=O)([O-])OC[C@H](O)CO,-9.94%
11,CCOc1ccc(NC(=O)CCCCCN2C(=O)[C@@H]3Cc4ccccc4CN3C2=O)cc1,-14.6%
12,CCCCN(C(=O)CCNC(=O)NC12CC3CC(CC(C3)C1)C2)c1c(N)n(CCCC)c(=O)[nH]c1=O,9.19%
13,C/C(=N\NC(=O)c1ccc2ccccc2c1)c1cccnc1,-12.7%
14,COc1ccc(C(=O)Nc2cc(C)c(NC(=O)c3ccccc3OC)cn2)cc1,-9.89%
15,COc1ccc(NC(=O)c2cc3nc(-c4ccccc4)cc(C)n3n2)cc1OC,-26.9%
16,CC1O[C@@H](OC2C(O)C(C)O[C@H](OC(=O)[C@]34CCC(C)(C)C[C@H]3C3=CCC5[C@@]6(C)CC(O)C(O[C@@H]7OC(CO)C(O)[C@@H](O)[C@@H]7O)[C@@](C)(C(=O)O)C6CC[C@@]5(C)[C@]3(CO)CC4)C2O[C@H]2OC(C)[C@@H](O[C@@H]3OCC(O[C@@H]4OC(CO)C(O)[C@H](O)C4O)[C@@H](O)[C@@H]3O)[C@H](O)C2O)C(O)C(O)C1O (some centres not stated),-19.6%
17,C=C(C)CSc1nc(N)c2c3c(sc2n1)CCC3,-92.1%
18,COc1ccccc1N1CCN(C(=O)c2cc(=O)c3cc(C)cc(C)c3o2)CC1,72.6% (active)
19,CCCCSCCCNC(=O)C1CCC(CNS(=O)(=O)c2ccc(NC(C)=O)cc2)CC1 (configuration not stated),-21.5%
20,COC(=O)C(C)Sc1ccc2nnc(-c3cccc(F)c3)n2n1 (configuration not stated),-8.06%
21,COC(=O)c1ccccc1NC(=O)CN(Cc1ccccc1)S(C)(=O)=O,-21.1%
